The results in this text go back to paper PMC7862700, “An all-to-all approach to the identification of sequence-specific readers for epigenetic DNA modifications on cytosine”.

Holding throughout (assay): DAPPL (digital affinity profiling via proximity ligation, sequencing); 10 mM Tris-HCl pH 7.5, 50 mM NaCl, 1 mM DTT, 4% glycerol, room temperature, 30 min; GST-TFs on glutathione beads, 16-mer random dsDNA library, 0.1% formaldehyde crosslink after washing; high values mean tight binding
In one assay the target is T1, FEV (Homo sapiens, UniProt Q99581 1-238).
T1 sequence: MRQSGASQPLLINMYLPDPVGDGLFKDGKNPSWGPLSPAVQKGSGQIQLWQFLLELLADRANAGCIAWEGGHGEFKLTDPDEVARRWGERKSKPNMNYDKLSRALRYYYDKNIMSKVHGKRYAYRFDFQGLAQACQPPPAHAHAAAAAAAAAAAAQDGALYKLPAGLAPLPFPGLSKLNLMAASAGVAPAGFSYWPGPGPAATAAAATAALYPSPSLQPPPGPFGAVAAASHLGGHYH
Conditions: protein: recombinant; tags: N-terminal GST; dsDNA, one strand shown. A digest of the protocol: (§1)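 After expression in yeast as GST fusions, human transcription factors were bound to glutathione beads, DNA-barcoded and mixed with a tag-only sample. The pools were incubated with 200 nmole of a 16-mer random double-stranded DNA library in Tris/NaCl/DTT/glycerol buffer (30 min, room temperature), washed and crosslinked with 0.1% formaldehyde. Proximity ligation with BsaI/T4 ligase ran for 1 h at 37 °C, before PCR amplification and sequencing on an Illumina NextSeq500. Binding signal is a hexamer's read frequency for a factor divided by its frequency for the tag-only sample.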

For a further assay, the target named is ETV5 (Homo sapiens, UniProt P41161 1-510). The settings on record: protein: recombinant; tags: N-terminal GST; dsDNA, one strand shown. A digest of the protocol:
as §1

Another assay concerns the target HSF1 (Homo sapiens, UniProt Q00613 1-529). Conditions: protein: recombinant; tags: N-terminal GST; chain copies: 3; dsDNA, one strand shown. A digest of the protocol: as §1
The target of a further assay is T2, SPIC (Homo sapiens, UniProt Q8N5J4 1-248).
T2 sequence: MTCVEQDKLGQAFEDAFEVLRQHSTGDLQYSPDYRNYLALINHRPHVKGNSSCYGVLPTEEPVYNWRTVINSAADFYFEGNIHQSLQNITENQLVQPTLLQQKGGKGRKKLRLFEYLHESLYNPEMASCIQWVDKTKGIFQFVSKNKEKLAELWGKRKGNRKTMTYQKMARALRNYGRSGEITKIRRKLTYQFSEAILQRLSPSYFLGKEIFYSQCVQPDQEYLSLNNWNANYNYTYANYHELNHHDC
Conditions: protein: recombinant; tags: N-terminal GST; dsDNA, one strand shown. A digest of the protocol:
as §1

In a further assay the target is ELF4 (Homo sapiens, UniProt Q99607 1-663). Conditions: protein: recombinant; tags: N-terminal GST; dsDNA, one strand shown. A digest of the protocol: as §1
The next assay addresses T3, ELK4 (Homo sapiens, UniProt P28324-2 1-405).
T3 sequence: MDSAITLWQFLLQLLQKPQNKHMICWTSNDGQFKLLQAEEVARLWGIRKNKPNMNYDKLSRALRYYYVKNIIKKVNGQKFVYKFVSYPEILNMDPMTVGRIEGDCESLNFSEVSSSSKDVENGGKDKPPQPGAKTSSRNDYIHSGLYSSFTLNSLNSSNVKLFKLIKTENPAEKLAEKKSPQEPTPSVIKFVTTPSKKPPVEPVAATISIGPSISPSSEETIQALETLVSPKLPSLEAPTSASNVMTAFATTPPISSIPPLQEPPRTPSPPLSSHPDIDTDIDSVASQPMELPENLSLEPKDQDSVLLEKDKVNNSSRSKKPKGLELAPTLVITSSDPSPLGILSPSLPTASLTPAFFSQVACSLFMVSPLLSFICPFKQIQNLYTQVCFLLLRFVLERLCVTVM
Conditions: protein: recombinant; tags: N-terminal GST; dsDNA, one strand shown. A digest of the protocol:
as §1

The next assay addresses T4, ETV2 (Homo sapiens, UniProt O00321 1-342).
T4 sequence: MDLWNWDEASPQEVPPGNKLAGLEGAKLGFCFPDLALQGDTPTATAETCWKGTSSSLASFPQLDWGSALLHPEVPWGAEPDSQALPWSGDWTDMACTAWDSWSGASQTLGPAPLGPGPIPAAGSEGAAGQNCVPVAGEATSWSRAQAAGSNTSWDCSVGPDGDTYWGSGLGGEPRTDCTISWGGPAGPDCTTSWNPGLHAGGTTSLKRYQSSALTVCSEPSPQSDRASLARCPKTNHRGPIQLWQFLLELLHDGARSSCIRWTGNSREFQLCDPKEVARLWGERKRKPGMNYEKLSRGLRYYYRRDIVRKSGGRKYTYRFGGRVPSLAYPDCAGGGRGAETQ
Conditions: protein: recombinant; tags: N-terminal GST; dsDNA, one strand shown. A digest of the protocol: as §1

For another assay, the target named is T5, ELF3 (Homo sapiens, UniProt P78545 1-371).
T5 sequence: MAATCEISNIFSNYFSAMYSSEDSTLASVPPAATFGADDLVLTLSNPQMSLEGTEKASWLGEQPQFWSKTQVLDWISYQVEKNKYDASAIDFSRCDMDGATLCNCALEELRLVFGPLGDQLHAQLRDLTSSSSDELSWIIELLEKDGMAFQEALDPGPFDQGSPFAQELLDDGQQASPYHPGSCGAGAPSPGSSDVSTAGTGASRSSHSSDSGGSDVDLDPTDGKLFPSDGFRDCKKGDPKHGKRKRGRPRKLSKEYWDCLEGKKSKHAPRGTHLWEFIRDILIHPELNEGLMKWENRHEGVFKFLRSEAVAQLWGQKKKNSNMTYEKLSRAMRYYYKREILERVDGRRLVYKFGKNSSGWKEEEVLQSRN
Conditions: protein: recombinant; tags: N-terminal GST; dsDNA, one strand shown. A digest of the protocol:
as §1

Another assay addresses CRX (Homo sapiens, UniProt O43186 1-299). Conditions: protein: recombinant; tags: N-terminal GST; dsDNA, one strand shown. A digest of the protocol: as §1
For the next assay, the target named is ETV1 (Homo sapiens, UniProt P50549 1-477). Conditions: protein: recombinant; tags: N-terminal GST; dsDNA, one strand shown. A digest of the protocol: as §1
The target in another assay is T6, ERF (Homo sapiens, UniProt P50548 1-548).
T6 sequence: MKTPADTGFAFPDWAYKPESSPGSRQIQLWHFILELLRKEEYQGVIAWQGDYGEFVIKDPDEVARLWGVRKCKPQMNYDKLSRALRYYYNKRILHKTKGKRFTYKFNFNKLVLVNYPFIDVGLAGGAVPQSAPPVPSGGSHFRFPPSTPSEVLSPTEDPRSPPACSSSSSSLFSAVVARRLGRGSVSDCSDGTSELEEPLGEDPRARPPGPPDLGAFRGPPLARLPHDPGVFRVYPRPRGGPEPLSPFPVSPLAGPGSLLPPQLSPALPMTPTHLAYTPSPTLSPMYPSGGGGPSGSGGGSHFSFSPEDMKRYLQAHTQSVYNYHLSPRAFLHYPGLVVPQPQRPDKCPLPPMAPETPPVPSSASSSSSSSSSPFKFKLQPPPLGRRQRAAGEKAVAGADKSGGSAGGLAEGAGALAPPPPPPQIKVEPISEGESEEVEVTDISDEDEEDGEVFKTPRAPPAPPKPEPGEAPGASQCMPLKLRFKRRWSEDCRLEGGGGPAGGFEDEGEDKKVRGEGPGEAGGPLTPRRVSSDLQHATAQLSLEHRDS
The settings on record: protein: recombinant; tags: N-terminal GST; dsDNA, one strand shown. A digest of the protocol:
as §1

A further assay addresses T7, ETV3L (Homo sapiens, UniProt Q6ZN32 1-361).
T7 sequence: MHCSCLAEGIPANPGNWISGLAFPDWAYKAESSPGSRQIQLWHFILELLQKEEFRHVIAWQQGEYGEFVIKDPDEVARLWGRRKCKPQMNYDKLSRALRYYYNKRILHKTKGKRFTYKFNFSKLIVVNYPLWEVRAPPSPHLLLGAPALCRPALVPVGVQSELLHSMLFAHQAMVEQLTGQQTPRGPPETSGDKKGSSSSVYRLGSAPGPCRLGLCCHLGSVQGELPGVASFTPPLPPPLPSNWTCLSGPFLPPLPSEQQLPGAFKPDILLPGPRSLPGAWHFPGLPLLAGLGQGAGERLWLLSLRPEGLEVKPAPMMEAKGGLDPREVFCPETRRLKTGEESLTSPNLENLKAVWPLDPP
The settings on record: protein: recombinant; tags: N-terminal GST; dsDNA, one strand shown. A digest of the protocol:
as §1

The target of a further assay is T8, ETS2 (Homo sapiens, UniProt P15036 1-469).
T8 sequence: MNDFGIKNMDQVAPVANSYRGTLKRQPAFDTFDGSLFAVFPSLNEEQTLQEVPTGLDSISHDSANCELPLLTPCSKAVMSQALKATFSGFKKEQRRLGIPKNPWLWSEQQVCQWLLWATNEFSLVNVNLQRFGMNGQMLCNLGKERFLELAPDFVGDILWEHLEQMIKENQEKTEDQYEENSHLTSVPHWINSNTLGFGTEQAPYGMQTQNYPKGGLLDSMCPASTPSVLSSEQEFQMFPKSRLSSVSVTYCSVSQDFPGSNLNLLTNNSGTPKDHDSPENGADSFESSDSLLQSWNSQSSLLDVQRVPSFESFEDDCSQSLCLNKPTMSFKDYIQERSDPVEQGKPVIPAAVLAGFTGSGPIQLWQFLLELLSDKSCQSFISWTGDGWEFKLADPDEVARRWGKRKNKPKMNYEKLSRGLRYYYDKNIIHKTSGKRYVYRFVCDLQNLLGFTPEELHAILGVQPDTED
The settings on record: protein: recombinant; tags: N-terminal GST; dsDNA, one strand shown. A digest of the protocol:
as §1

The target in the next assay is T9, SPDEF (Homo sapiens, UniProt O95238 1-335).
T9 sequence: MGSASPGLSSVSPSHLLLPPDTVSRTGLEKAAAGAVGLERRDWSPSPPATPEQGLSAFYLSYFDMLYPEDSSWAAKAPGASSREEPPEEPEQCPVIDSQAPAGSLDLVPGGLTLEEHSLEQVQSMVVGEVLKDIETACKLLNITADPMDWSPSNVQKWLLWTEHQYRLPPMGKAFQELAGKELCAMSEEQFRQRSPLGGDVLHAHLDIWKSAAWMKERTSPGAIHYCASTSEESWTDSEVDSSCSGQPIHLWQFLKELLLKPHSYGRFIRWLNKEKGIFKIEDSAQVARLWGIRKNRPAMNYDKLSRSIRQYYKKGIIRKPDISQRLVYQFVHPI
Conditions: protein: recombinant; tags: N-terminal GST; dsDNA, one strand shown. A digest of the protocol: as §1

A further assay addresses T10, ETV7 (Homo sapiens, UniProt Q9Y603 1-341).
T10 sequence: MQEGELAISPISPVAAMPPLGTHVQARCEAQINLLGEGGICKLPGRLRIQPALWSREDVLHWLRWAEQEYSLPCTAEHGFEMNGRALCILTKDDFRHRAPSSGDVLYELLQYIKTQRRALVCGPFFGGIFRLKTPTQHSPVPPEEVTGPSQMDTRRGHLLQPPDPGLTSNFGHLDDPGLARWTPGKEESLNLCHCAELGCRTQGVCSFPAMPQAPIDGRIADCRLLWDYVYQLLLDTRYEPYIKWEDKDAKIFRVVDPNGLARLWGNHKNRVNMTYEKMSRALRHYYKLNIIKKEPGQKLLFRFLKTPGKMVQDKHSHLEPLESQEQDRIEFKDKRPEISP
The settings on record: protein: recombinant; tags: N-terminal GST; dsDNA, one strand shown. A digest of the protocol: as §1

The target in another assay is T11, ELF5 (Homo sapiens, UniProt Q9UKW6-2 1-255).
T11 sequence: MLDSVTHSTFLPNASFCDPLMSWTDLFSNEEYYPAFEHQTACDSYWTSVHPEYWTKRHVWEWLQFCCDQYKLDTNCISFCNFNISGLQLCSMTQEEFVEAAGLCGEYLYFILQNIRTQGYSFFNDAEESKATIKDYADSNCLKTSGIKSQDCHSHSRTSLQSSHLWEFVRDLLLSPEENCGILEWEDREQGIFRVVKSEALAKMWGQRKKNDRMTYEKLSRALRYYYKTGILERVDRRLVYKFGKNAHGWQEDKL
Conditions: protein: recombinant; tags: N-terminal GST; dsDNA, one strand shown. A digest of the protocol: as §1

A further assay addresses T12, ETV3 (Homo sapiens, UniProt P41162-2 1-143).
T12 sequence: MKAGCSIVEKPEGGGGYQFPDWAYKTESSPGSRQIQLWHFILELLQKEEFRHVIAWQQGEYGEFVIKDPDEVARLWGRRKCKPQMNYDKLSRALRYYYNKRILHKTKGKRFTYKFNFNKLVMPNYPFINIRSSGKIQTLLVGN
The settings on record: protein: recombinant; tags: N-terminal GST; dsDNA, one strand shown. A digest of the protocol:
as §1

The target in the next assay is ETV6 (Homo sapiens, UniProt P41212 1-452). The settings on record: protein: recombinant; tags: N-terminal GST; dsDNA, one strand shown. A digest of the protocol:
as §1

ETV5, sequence (P41161 whole entry): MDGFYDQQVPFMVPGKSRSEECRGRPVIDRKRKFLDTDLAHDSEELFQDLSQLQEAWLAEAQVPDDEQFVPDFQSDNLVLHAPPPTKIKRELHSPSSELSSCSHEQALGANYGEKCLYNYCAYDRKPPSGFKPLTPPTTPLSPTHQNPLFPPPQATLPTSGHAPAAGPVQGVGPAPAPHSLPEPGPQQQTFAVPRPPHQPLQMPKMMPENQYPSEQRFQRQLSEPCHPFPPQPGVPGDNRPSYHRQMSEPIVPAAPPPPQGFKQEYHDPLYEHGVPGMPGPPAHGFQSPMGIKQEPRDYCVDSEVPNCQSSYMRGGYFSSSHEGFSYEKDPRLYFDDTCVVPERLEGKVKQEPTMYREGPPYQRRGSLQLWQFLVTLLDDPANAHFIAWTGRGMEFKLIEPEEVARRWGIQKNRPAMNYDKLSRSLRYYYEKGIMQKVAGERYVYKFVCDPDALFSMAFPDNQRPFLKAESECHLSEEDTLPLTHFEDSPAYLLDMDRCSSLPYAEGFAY
CRX, sequence (O43186 whole entry): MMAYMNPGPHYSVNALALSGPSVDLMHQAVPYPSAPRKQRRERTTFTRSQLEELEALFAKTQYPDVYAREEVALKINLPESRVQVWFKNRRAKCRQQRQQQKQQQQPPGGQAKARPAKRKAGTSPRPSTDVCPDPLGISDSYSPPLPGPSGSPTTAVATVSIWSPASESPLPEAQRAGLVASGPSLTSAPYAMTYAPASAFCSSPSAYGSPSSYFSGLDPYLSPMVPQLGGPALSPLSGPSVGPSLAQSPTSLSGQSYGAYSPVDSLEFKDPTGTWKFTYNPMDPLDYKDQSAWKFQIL
HSF1, sequence (Q00613 whole entry): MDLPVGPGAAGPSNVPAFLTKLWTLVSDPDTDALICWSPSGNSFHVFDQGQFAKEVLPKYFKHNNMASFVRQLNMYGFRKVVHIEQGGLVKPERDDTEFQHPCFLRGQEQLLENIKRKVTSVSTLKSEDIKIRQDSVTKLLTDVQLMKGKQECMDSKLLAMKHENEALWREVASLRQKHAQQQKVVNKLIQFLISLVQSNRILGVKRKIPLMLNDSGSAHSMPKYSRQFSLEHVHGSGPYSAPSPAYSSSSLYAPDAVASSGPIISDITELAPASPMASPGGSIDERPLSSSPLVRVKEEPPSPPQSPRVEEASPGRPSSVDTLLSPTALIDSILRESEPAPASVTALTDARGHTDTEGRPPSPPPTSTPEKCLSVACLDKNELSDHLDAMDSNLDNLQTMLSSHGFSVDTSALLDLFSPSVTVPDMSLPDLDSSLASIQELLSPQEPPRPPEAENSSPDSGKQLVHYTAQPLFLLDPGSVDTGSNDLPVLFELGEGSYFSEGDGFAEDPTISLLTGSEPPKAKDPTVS
ETV1, sequence (P50549 whole entry): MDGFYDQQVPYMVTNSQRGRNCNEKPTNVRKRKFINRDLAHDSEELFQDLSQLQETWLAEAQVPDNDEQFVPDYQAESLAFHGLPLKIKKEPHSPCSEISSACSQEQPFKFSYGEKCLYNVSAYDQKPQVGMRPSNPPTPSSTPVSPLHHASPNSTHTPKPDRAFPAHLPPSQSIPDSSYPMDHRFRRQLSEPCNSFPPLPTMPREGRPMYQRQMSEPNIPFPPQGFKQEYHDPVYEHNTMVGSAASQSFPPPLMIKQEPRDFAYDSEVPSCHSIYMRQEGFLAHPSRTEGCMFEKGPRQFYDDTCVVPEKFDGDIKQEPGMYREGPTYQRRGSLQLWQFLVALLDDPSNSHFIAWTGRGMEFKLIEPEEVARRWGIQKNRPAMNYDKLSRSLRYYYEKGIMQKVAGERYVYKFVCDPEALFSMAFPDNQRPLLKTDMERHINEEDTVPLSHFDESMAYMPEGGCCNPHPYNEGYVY
ETV6, sequence (P41212 whole entry): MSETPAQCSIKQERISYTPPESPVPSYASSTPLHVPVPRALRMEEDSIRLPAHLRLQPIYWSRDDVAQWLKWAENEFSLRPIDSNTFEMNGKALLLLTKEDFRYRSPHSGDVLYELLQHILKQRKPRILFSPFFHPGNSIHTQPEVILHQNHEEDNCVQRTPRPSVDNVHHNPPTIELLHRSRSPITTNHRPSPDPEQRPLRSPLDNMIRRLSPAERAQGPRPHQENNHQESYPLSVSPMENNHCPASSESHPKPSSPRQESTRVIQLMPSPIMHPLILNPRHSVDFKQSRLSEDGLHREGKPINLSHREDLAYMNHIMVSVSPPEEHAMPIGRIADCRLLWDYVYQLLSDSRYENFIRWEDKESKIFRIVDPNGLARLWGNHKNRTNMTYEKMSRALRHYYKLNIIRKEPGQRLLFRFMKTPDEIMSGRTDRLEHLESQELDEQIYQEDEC
ELF4, sequence (Q99607 whole entry): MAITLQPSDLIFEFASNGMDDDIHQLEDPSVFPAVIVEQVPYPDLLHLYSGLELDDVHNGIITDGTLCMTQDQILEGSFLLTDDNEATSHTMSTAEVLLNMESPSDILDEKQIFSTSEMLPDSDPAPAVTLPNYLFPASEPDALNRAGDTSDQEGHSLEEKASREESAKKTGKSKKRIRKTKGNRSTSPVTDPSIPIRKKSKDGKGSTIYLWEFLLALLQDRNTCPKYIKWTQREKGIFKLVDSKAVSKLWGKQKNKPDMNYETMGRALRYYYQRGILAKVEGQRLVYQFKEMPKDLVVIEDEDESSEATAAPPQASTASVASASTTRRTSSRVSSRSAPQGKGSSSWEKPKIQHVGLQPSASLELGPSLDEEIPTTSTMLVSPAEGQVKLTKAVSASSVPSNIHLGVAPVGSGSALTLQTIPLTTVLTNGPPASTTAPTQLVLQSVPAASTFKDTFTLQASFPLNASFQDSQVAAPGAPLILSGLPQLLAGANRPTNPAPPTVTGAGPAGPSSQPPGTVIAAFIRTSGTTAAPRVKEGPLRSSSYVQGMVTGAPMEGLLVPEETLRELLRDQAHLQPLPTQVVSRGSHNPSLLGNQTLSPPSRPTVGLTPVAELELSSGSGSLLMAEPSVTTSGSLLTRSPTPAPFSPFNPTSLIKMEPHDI

Consider TCTCTC, for which the binding signal with FEV was 1.21 fold enrichment (6-mer frequency, TF over GST control); in the assay with ETV5, 1.27 fold enrichment (6-mer frequency, TF over GST control); in the assay with HSF1 it was 1.59 fold enrichment (6-mer frequency, TF over GST control); in the assay with SPIC, 1.36 fold enrichment (6-mer frequency, TF over GST control); with ELF4 it was 1.44 fold enrichment (6-mer frequency, TF over GST control); with ELK4, 1.38 fold enrichment (6-mer frequency, TF over GST control). Besides, the binding signal in the assay with ETV2 is 1.34 fold enrichment (6-mer frequency, TF over GST control); with ELF3, 1.39 fold enrichment (6-mer frequency, TF over GST control); with CRX it was 1.35 fold enrichment (6-mer frequency, TF over GST control); with ETV1, 1.3 fold enrichment (6-mer frequency, TF over GST control); in the assay with ERF, 1.31 fold enrichment (6-mer frequency, TF over GST control); with ETV3L it was 1.38 fold enrichment (6-mer frequency, TF over GST control). The binding signal with ETS2 was 1.2 fold enrichment (6-mer frequency, TF over GST control); with SPDEF, 1.28 fold enrichment (6-mer frequency, TF over GST control); in the assay with ETV7 it was 1.11 fold enrichment (6-mer frequency, TF over GST control); in the assay with ELF5, 1.24 fold enrichment (6-mer frequency, TF over GST control); in the assay with ETV3, 1.37 fold enrichment (6-mer frequency, TF over GST control); with ETV6 it was 1.27 fold enrichment (6-mer frequency, TF over GST control).
